The values below come from the supplement of paper PMC8728848.

Many of the other results were omitted from the sample, so the strongest signals are more common in it than they were.

Holding throughout (experiment): glycan array binding signal (z-score within array); higher = stronger binding
Conditions in all cases: glycan notation: IUPAC condensed, linker removed

The target of test [1] is Man(a1-3)[Man(a1-6)]Man(a1-6)[Man(a1-2)Man(a1-3)]Man(b1-4)GlcNAc(b1-4)GlcNAc. An outline of the steps: (§1)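 The binding signal is a Z-score computed within each array and averaged over linkers. Arrays of the same protein sequence at different concentrations or buffers were also averaged together. Data originate from 3228 arrays in the Consortium for Functional Glycomics database, kept only where the protein sequence was available.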

In test [2] the target is Man(a1-3)[Man(a1-6)]Man(a1-6)[Man(a1-3)]Man. An outline of the steps:
as §1

The target of test [3] is Man(a1-6)Man. An outline of the steps:
as §1

The target in test [4] is Neu5Ac(a2-3)Gal(b1-3)GlcNAc(b1-2)Man(a1-3)[GlcNAc(b1-4)][Neu5Ac(a2-3)Gal(b1-3)GlcNAc(b1-2)Man(a1-6)]Man(b1-4)GlcNAc(b1-4)GlcNAc. An outline of the steps:
as §1

Test [5] has as its target Neu5Ac(a2-3)Gal(b1-3)GlcNAc(b1-4)Gal(b1-4)Glc. An outline of the steps:
as §1

Test [6] concerns the target Neu5Ac(a2-3)Gal(b1-4)Glc. An outline of the steps: as §1
Test [7] has as its target Neu5Ac(a2-3)Gal(b1-4)GlcNAc(b1-2)Man. An outline of the steps:
as §1

The target in test [8] is Neu5Ac(a2-3)Gal(b1-4)GlcNAc(b1-2)[Neu5Ac(a2-3)Gal(b1-4)GlcNAc(b1-4)]Man(a1-3)[GlcNAc(b1-4)][Neu5Ac(a2-3)Gal(b1-4)GlcNAc(b1-4)Man(a1-6)]Man(b1-4)GlcNAc(b1-4)GlcNAc. An outline of the steps:
as §1

Test [9] concerns the target Neu5Ac(a2-3)Gal(b1-4)GlcNAc(b1-3)Gal(b1-4)GlcNAc(b1-2)Man(a1-3)[Neu5Ac(a2-3)Gal(b1-4)GlcNAc(b1-3)Gal(b1-4)GlcNAc(b1-2)Man(a1-6)]Man(b1-4)GlcNAc(b1-4)GlcNAc. An outline of the steps:
as §1

The target of test [10] is Neu5Ac(a2-3)[GalNAc(b1-4)]Gal(b1-4)GlcNAc. An outline of the steps: as §1
Test [11] deals with Neu5Ac(a2-6)Gal(b1-4)GlcNAc(b1-2)Man(a1-3)[Gal(b1-4)GlcNAc(b1-2)Man(a1-6)]Man(b1-4)GlcNAc(b1-4)GlcNAc. An outline of the steps: as §1
Test [12] has as its target Neu5Ac(a2-6)Gal(b1-4)GlcNAc(b1-2)Man(a1-6)[Man(a1-3)]Man(b1-4)GlcNAc(b1-4)GlcNAc. An outline of the steps: as §1
Test [13] addresses Neu5Ac(a2-6)Gal(b1-4)GlcNAc(b1-2)[Neu5Ac(a2-6)Gal(b1-4)GlcNAc(b1-4)]Man(a1-3)[GlcNAc(b1-4)][Neu5Ac(a2-6)Gal(b1-4)GlcNAc(b1-4)Man(a1-6)]Man(b1-4)GlcNAc(b1-4)GlcNAc. An outline of the steps:
as §1

Test [14] deals with Neu5Ac(a2-6)Gal(b1-4)GlcNAc(b1-3)Gal(b1-4)GlcNAc. An outline of the steps: as §1
Test [15] deals with Neu5Ac(a2-6)Gal(b1-4)GlcNAc(b1-3)Gal(b1-4)GlcNAc(b1-3)Gal(b1-4)GlcNAc(b1-2)Man(a1-3)[Neu5Ac(a2-6)Gal(b1-4)GlcNAc(b1-3)Gal(b1-4)GlcNAc(b1-3)Gal(b1-4)GlcNAc(b1-2)Man(a1-6)]GalNAc. An outline of the steps: as §1
Test [16] has as its target Neu5Ac(a2-8)Neu5Ac(a2-3)[GalNAc(b1-4)]Gal(b1-4)Glc. An outline of the steps: as §1
Test [17] addresses Neu5Ac(a2-8)Neu5Ac(a2-8)Neu5Ac(a2-8)Neu5Ac(a2-3)[GalNAc(b1-4)]Gal(b1-4)Glc. An outline of the steps: as §1
Test [18] deals with Neu5Gc(a2-3)Gal(b1-3)[Fuc(a1-4)]GlcNAc. An outline of the steps:
as §1

For test [19], the target named is Neu5Gc(a2-3)Gal(b1-4)Glc. An outline of the steps: as §1
The target of test [20] is Neu5Gc(a2-3)Gal(b1-4)GlcNAc. An outline of the steps:
as §1

Test [21] concerns the target Fuc(a1-2)Gal(b1-3)[Fuc(a1-4)]GlcNAc. An outline of the steps: as §1
The target in test [22] is Fuc(a1-2)GlcNAc. An outline of the steps:
as §1

Test [23] addresses Fuc(a1-2)[GalNAc(a1-3)]Gal(b1-3)GlcNAc. An outline of the steps:
as §1

Test [24] addresses Gal(b1-3)GalNAc(b1-4)Gal(b1-4)Glc. An outline of the steps:
as §1

Test [25] has as its target Gal(b1-3)GlcNAc(b1-3)Gal(b1-4)Glc. An outline of the steps:
as §1

For test [26], the target named is Gal(b1-3)[Fuc(a1-4)]GlcNAc(b1-3)Gal(b1-4)[Fuc(a1-3)]GlcNAc. An outline of the steps: as §1
Test [27] addresses Gal(b1-4)GlcNAc(b1-3)Gal(b1-4)GlcNAc(b1-3)Gal(b1-4)GlcNAc. An outline of the steps:
as §1

In test [28] the target is Gal3S6S(b1-4)GlcNAc6S. An outline of the steps:
as §1

In test [29] the target is GalNAc(a1-3)GalNAc. An outline of the steps:
as §1

The target in test [30] is GlcNAc(b1-3)Gal(b1-4)GlcNAc. An outline of the steps:
as §1

The target in test [31] is GlcNAc(b1-3)Man. An outline of the steps: as §1
For test [32], the target named is GlcNAc(b1-3)[GlcNAc(b1-6)]GalNAc. An outline of the steps: as §1
Test [33] addresses Man(a1-2)Man(a1-3)[Man(a1-2)Man(a1-6)]Man(a1-6)[Man(a1-2)Man(a1-2)Man(a1-3)]Man(b1-4)GlcNAc(b1-4)GlcNAc. An outline of the steps: as §1
The target in test [34] is Man(a1-2)Man(a1-6)[Man(a1-3)]Man(a1-6)[Man(a1-2)Man(a1-2)Man(a1-3)]Man. An outline of the steps: as §1
Test [35] concerns the target Man(a1-3)[Man(a1-6)]Man(a1-6)[Man(a1-3)]Man(b1-4)GlcNAc(b1-4)GlcNAc. An outline of the steps: as §1
Test [36] deals with Neu5Ac(a2-3)Gal(b1-3)GalNAc(b1-3)Gal(a1-4)Gal(b1-4)Glc. An outline of the steps:
as §1

For test [37], the target named is Neu5Ac(a2-3)Gal(b1-3)GlcNAc6S. An outline of the steps: as §1
Test [38] has as its target Neu5Ac(a2-3)Gal(b1-3)[Neu5Ac(a2-3)Gal(b1-4)]GlcNAc. An outline of the steps: as §1
For test [39], the target named is Neu5Ac(a2-3)Gal(b1-4)[Fuc(a1-3)]GlcNAc(b1-3)Gal(b1-4)GlcNAc. An outline of the steps:
as §1

Test [40] deals with Neu5Ac(a2-3)Gal(b1-4)[Fuc(a1-3)]GlcNAc(b1-3)Gal(b1-4)[Fuc(a1-3)]GlcNAc(b1-3)Gal(b1-4)[Fuc(a1-3)]GlcNAc. An outline of the steps:
as §1

In test [41] the target is Neu5Ac(a2-3)Gal(b1-4)[Fuc(a1-3)]GlcNAc(b1-6)[Gal(b1-3)]GalNAc. An outline of the steps:
as §1

For test [42], the target named is Neu5Ac(a2-3)Gal6S(b1-4)[Fuc(a1-3)]GlcNAc. An outline of the steps: as §1
Test [43] has as its target Neu5Ac(a2-3)GalNAc(b1-4)GlcNAc. An outline of the steps:
as §1

In test [44] the target is Neu5Ac(a2-6)Gal(b1-4)GlcNAc(b1-3)Gal(b1-4)[Fuc(a1-3)]GlcNAc(b1-3)Gal(b1-4)[Fuc(a1-3)]GlcNAc. An outline of the steps: as §1
For test [45], the target named is Neu5Ac(a2-8)Neu5Ac(a2-8)Neu5Ac(a2-3)Gal(b1-4)Glc. An outline of the steps: as §1
Test [46] has as its target Neu5Ac(a2-8)Neu5Ac(a2-8)Neu5Ac(a2-3)[GalNAc(b1-4)]Gal(b1-4)Glc. An outline of the steps: as §1

B1: CaSRK1 (Capsicum annuum) (protein)
chain: MALCKIFPFAFILLSCSCYLISGQRFDYPTANLSTTWINSVSAPHSIDYTDGSRIRAILLRGTFGPRYACGFYCNGNCESYLFAIFIVQTNSASQITSPAIGFPQVVWSANRNNPVKINSTLQLTAEGDLVLRDADGTLAWSTNTAGKSVAGLSLTDEGNLALFDSKNATVWQSFDHPTDALVPGQKLVPGMKLTASVSRTNWTAGGLFALSAIDNGLVAFVESNPPQKYFEASVGGSNTSGGSNYVKYLNGSLTLFTHSADTTELILISITPASSAQYMKLESNGHLKVYEWTSRGWREVDDLLTGFRGECNYPTVCGRYGICTMGQCSCPTSSSSRTYFRPIDVRRPSLGCSEVTKLTCQNTKKHSPLEVEDVDYFAFKAGISDTDLNTCKRACLEKCSCKAAFFRSGLNSSRTRGDCYLPTEIFSIMNNEKDRTRYDSVAFIKVQV
As to B1, the “glycan array binding signal (z-score)” value was -0.258 in test [1]; -0.303 in test [2]; 1.5 in [3]; -0.549 in test [4]; 0.467 in test [5]; -0.089 in test [6]. The “glycan array binding signal (z-score)” value in [7] is 7.73; in [8] it was 0.06; in test [9] it was 1.33; in [10], -0.414; in test [11] it was -0.423; in [12], -0.589. For the same molecule, the “glycan array binding signal (z-score)” value is -0.513 in test [13]; -0.402 in [14]; 2.58 in test [15]; -0.56 in test [16]; -0.413 in test [17]; -0.319 in test [18]. Besides, the “glycan array binding signal (z-score)” value in test [19] was 3.18; in test [20], -0.416.

B2: CD83 (Homo sapiens) (protein)
chain: MSRGLQLLLLSCAYSLAPATPEVKVACSEDVDLPCTAPWDPQVPYTVSWVKLLEGGEERMETPQEDHLRGQHYHQKGQNGSFDAPNERPYSLKIRNTTSCNSGTYRCTLQDPDGQRNLSGKVILRVTGCPAQRKEETFKKYRAETSEQKLISEEDLSRGSDDDDKAEPRGP
B2: the “glycan array binding signal (z-score)” value was -0.388 in test [21]; -0.045 in test [22]; -0.222 in [23]; -0.09 in test [24]; -0.32 in [25]; -0.243 in test [26]. Further, the “glycan array binding signal (z-score)” value is -0.142 in [27]; -0.129 in test [28]; -0.329 in test [29]; -0.162 in [30]; -0.188 in test [31]; -0.453 in [32]. For the same molecule, the “glycan array binding signal (z-score)” value is 2.96 in test [33]; -0.272 in test [34]; 11.7 in [1]; 0.723 in [35]; 0.647 in test [36]; 8.93 in [37]. Also, the “glycan array binding signal (z-score)” value was -0.458 in test [38]; 0.381 in [39]; -0.243 in test [40]; -0.12 in test [41]; -0.131 in test [42]; -0.291 in [43]. Further, the “glycan array binding signal (z-score)” value in [44] is 0.014; in [45], 3.7; in [46] it was 2.88.
